# Source: PubChem BioAssay (NCI)
# Compounds without any hit were thinned out: in the full panel of roughly 83,000, 20% have a hit.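 Note: values are percent growth. 100 is the growth of untreated cells, values between 100 and 0 indicate rising inhibition; between -100 and 0 indicates cell death.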 Calls of active or inactive are those of the source. The calls were made as follows: active = growth percent below 10; inactive = the rest.
# Tested on: UACC-257 melanoma
# Assay: NCI-60 one-dose screen, 48 h (100 = growth as untreated, 0 = no growth, -100 = all killed)
# Conditions: 10 µM unless noted
row,Compound,growth
1,COC(=O)[C@@H]1CCCN1C(=O)[C@H]1CCCN1C(=O)[C@@H](Cc1c[nH]c2ccccc12)NC(=S)Nc1cc(C(F)(F)F)cc(C(F)(F)F)c1,69.5% (inactive)
2,Cc1ccc(F)cc1NC(=O)c1cc(Cl)ccc1Nc1ccccc1,65.7% (inactive)
3,CC1=C(C(=O)OCC2CCN(C(=O)OC(C)(C)C)CC2)[C@@H](c2cccc(C#N)c2)C2=C(CC(C)(C)CC2=O)N1,61.4% (inactive)
4,CCCCCCc1cc2cc(-c3csc(/C=C/c4ccccc4)n3)c(=O)oc2cc1O,-78.3% (active)
5,COc1ccc(Br)c(/C=C2\SC(=Nc3ccc(O)cc3)NC2=O)c1,102% (inactive)
6,COc1ccc(Cn2c(Br)c3c(c2Br)-c2nc(N)sc2CC3)cc1,70.4% (inactive)
7,COC(=O)c1cc2c(n1Cc1ccccc1)-c1oncc1CCC2,76.2% (inactive)
8,CCOC(=O)c1sc(-c2ccc(OS(=O)(=O)c3ccccc3[N+](=O)[O-])c(C=O)c2)nc1C,49.5% (inactive)
9,Clc1ncccc1Nc1ccc2nnc(-c3ccncc3)n2n1,102% (inactive)
10,O=C1NC(=O)C(=Cc2cn(Cc3cn(Cc4ccc(Cl)cc4Cl)nn3)c3ccccc23)C(=O)N1,95.8% (inactive)
11,CCCCCCn1c(=N)n(CC(O)COc2cccc(C)c2)c2ccccc21 (stereo not drawn),-87.8% (active)
12,O=C(Nc1ncc(Cc2cccc(C(F)(F)F)c2)s1)C1COc2ccccc2O1 (stereo not drawn),88.1% (inactive)
13,CN1C(=O)N(C)C2C1NN=c1s/c(=C\c3ccc([N+](=O)[O-])cc3)c(=O)n12 (stereo not drawn),63.6% (inactive)
